Values without a mark were called inactive. Where a call stands in place of a potency, no number is given. For some assays here: Potency and affinity values are given separately. The source made the active and inactive calls. Unless noted, the rule behind the calls is not given here.
Columns and labels:
[1] = antimalarial activity against Dd2 strain (AID 2302;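 active = growth inhibition above 50% at the single 2 µM test dose, taken to imply half-maximal potency below 2 µM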); details: P. falciparum Dd2 in RBCs, LDH growth readout, 72 h; at 2 µM; stronger effect = higher value
[2] = human hepatoma cell viability loss – ATP luminescence, cytotoxicity control for P. falciparum antimalarial project, primary screen (AID 2303;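 active = inhibition above 50%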); details: HepG2 viability, 24-48 h, at 10 µM, stronger effect = higher value
[3] = target: L-lactate dehydrogenase (Plasmodium falciparum (isolate CDC / Honduras)) (UniProt Q27743); experiment: PfLDH activity inhibition – cell lysate, 3D7 strain, counter-screen for P. falciparum growth inhibition project (AID 2304); details: P. falciparum 3D7 crude extract, LDH APAD/NBT absorbance; at 2 µM; stronger effect = higher value
Chain of L-lactate dehydrogenase (Plasmodium falciparum (isolate CDC / Honduras)) (Q27743 whole entry, looked up): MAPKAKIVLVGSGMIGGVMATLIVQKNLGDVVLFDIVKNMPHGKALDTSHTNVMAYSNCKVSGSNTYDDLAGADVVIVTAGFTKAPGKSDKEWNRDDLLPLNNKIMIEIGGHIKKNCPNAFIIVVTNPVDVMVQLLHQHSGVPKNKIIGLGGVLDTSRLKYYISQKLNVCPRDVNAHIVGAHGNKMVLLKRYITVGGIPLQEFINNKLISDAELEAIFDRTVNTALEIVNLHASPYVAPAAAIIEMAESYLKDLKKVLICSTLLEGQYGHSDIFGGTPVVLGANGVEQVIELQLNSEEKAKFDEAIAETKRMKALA

[4] = inhibition of 3D7 malaria parasite growth – strain 3D7 (AID 2306); details: P. falciparum 3D7 erythrocytic growth, LDH absorbance, 72 h; at 2 µM; stronger effect = higher value
[5] = target: Calcium-dependent protein kinase 1 (Plasmodium falciparum (isolate 3D7)) (UniProt P62344); experiment: PfCDPK1 kinase inhibitors, biochemical, TCAMS library (AID 1159585; cut-off not given, nearly all actives have IC50 up to about 0.98 µM;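 note: inhibitors leave more ATP so luminescence rises with inhibition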); details: recombinant PfCDPK1, Kinase-Glo ATP depletion luminescence
Chain of Calcium-dependent protein kinase 1 (Plasmodium falciparum (isolate 3D7)) (P62344 whole entry, looked up): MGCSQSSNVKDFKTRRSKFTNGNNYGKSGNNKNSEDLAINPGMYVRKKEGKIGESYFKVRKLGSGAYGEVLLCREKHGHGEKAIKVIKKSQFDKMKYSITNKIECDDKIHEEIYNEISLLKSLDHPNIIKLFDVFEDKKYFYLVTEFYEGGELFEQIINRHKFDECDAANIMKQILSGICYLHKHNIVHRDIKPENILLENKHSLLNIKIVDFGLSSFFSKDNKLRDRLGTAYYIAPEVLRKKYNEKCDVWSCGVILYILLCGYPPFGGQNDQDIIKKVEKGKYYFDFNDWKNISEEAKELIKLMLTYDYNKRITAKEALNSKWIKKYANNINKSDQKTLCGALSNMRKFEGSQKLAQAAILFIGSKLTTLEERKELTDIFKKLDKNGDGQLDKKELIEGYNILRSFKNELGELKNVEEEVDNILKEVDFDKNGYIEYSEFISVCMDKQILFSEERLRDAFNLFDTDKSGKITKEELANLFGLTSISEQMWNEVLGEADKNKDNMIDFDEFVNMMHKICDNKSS

[6] = target: Plasmodium falciparum protein kinase 6 (PK6, PF3D7_1337100) (UniProt Q8IDW1); experiment: PfPK6 kinase inhibitors, biochemical, TCAMS library (AID 1159586); details: recombinant PfPK6, Kinase-Glo ATP depletion luminescence
Chain of Plasmodium falciparum protein kinase 6 (PK6, PF3D7_1337100) (Q8IDW1 1-305): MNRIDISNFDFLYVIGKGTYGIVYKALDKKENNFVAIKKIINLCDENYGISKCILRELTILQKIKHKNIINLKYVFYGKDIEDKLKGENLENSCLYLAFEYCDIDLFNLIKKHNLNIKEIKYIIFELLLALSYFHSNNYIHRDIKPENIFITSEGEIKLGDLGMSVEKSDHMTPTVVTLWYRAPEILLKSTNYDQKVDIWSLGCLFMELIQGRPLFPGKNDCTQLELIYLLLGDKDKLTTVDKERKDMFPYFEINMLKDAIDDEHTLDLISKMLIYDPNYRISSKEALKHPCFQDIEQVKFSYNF

[7] = target: Protein kinase 7 (PK7), Plasmodium falciparum 3D7 (PF3D7_0213400) (UniProt Q7YTF7); experiment: inhibition of Plasmodium PK7 catalytic activity – biochemical, TCAMS antimalarial set, Kinase-Glo luminescence (AID 1159587); details: recombinant PfPK7, Kinase-Glo ATP depletion luminescence
Chain of Protein kinase 7 (PK7), Plasmodium falciparum 3D7 (PF3D7_0213400) (Q7YTF7 1-343): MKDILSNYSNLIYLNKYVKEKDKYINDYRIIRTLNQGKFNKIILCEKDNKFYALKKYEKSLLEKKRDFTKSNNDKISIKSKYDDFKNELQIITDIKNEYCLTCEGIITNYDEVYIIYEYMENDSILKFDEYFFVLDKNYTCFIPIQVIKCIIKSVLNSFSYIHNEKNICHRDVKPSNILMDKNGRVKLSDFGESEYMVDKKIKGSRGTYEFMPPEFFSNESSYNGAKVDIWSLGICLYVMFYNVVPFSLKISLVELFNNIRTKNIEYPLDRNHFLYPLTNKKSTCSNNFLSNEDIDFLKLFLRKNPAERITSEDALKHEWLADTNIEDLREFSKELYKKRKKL

[8] = target: Calcium-dependent protein kinase 4 (Plasmodium falciparum (isolate 3D7)) (UniProt Q8IBS5); experiment: PfCDPK4 kinase inhibitors, biochemical, TCAMS library (AID 1159588; cut-off not given, nearly all actives have IC50 up to about 0.91 µM); details: recombinant PfCDPK4, Kinase-Glo ATP depletion luminescence
Chain of Calcium-dependent protein kinase 4 (Plasmodium falciparum (isolate 3D7)) (Q8IBS5 whole entry, looked up): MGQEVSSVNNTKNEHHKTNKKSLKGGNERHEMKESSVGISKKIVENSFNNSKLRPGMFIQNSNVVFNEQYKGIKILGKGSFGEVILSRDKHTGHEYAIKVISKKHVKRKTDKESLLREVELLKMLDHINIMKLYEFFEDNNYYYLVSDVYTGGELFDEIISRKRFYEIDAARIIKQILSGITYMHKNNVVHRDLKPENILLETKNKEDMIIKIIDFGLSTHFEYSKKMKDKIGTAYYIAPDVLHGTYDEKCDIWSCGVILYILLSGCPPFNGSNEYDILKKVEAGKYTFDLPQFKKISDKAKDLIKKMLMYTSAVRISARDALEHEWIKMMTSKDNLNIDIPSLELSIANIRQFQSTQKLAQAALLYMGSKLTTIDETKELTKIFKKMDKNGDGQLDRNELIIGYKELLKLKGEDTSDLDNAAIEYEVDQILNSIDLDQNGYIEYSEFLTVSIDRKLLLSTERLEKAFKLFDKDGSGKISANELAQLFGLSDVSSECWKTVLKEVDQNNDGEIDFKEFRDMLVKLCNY

Compound | growth inhibition [1] | inhibition [2] | inhibition [3] [%] | growth inhibition [4] | outcome [5] | outcome [6] | outcome [7] | outcome [8]
COc1ccc(CNC(=O)c2cnc3c(O)cccc3c2Nc2cccc(NC(=O)c3ccc(F)cc3)c2)cc1 | 65% (active) | 50% (active) | 2 | 91% (active) | inactive | inactive | inactive | inactive
O=C(CCCCCNC(=O)c1ccc(O)c(-c2ccc(Cl)c(Cl)c2)c1)NCc1cccc(C(F)(F)F)c1 | 10% | 2% | 2 | 92% (active) | inactive | inactive | inactive | inactive
Cc1[nH]c(C)c(-c2ccc(C(=O)c3ccccc3)cc2)c(=O)c1Br | 96% (active) | -10% | 1 | 95% (active) | inactive | inactive | inactive | inactive
CC(C)=C(C(=O)OCc1ccccc1)N1C(=O)[C@@H](NC(c2ccccc2)(c2ccccc2)c2ccccc2)[C@H]1[S@@](=O)CC(=O)OC(C)(C)C | 78% (active) | -2% | -4 | 92% (active) | inactive | inactive | inactive | inactive
CN(C)c1ccc(C=Cc2ccc3ccccc3n2)c(Cl)c1 | 95% (active) | 59% (active) | 1 | 94% (active) | inactive | inactive | inactive | inactive
COc1ccc(-c2cccc(CNCc3ccc(F)cc3)c2)cc1S(=O)(=O)NCCN1CCCC1 | 16% | 20% | 4 | 101% (active) | inactive | inactive | inactive | inactive
CC(C)(C)CC(=O)Nc1ccc(Nc2cc(-c3ccncc3)cc3ncc(C(N)=O)cc23)cc1 | 85% (active) | 5% | 7 | 97% (active) | inactive | inactive | inactive | inactive
O=C(Nc1ccc(Cn2nc(Cl)c(N3CCNCC3)cc2=O)cc1)Nc1ccc(-c2ccccc2)cc1 | 49% | 99% (active) | -3 | 97% (active) | inactive | inactive | inactive | inactive
COc1ccc2ncc(F)c([C@@H](O)CN3CCC(NCc4cc(C#N)c5c(c4)CCO5)CC3)c2n1 | 50% (active) | 15% | 4 | 92% (active) | inactive | inactive | inactive | inactive
CN(C)c1ccc(-c2ccc(C(=O)NC3CCN(Cc4ccccc4F)CC3)s2)cc1 | 19% | 30% | -4 | 88% (active) | inactive | inactive | inactive | inactive
COc1ccc(CCNC(C)Cc2ccc(C(=O)Nc3ccc(CC(C)NCCc4cccc(Cl)c4)cc3)cc2)cc1 (stereo not given) | 89% (active) | 99% (active) | -10 | 101% (active) | inactive | inactive | inactive | inactive
COc1cc(NC(=O)CCCN2CCN(c3cccc(Cl)c3Cl)CC2)ccc1N1CCN(C(C)C)CC1 | 59% (active) | 31% | 4 | 99% (active) | inactive | inactive | inactive | inactive
FC(F)(F)c1cccc(Nc2nc(-c3ccccc3)nc3ncccc23)c1 | 97% (active) | 17% | -1 | 97% (active) | inactive | inactive | inactive | inactive
O=C(CC1CCCC1)Nc1ccc2c(c1)CCC2 | -2% | -1% | 2 | 93% (active) | inactive | inactive | inactive | inactive
CC1CCCN1Cc1ccc(-c2ccc3c(=O)cc(CCc4cccc(F)c4F)n(CC(=O)N(C)Cc4ccc(-c5ccc(C(F)(F)F)cc5)cc4)c3n2)cc1 (stereo not given) | 91% (active) | 0% | 3 | 102% (active) | inactive | inactive | inactive | inactive
Nc1c(Cl)cc(C(O)CNCCCCCOCCCc2ccc3ncccc3c2)cc1Cl (stereo not given) | 77% (active) | 24% | -8 | 96% (active) | inactive | inactive | inactive | inactive
COC(=O)c1cccc(CN(CCC(O)(C(F)(F)F)C(F)(F)F)C(=O)CC2CCCC2)c1 | 53% (active) | -1% | 0 | 98% (active) | inactive | inactive | inactive | inactive
C=CCc1cc(SC)ccc1Oc1ccc(N)cc1 | 2% | 12% | 4 | 96% (active) | inactive | inactive | inactive | inactive
Cc1cc(C(=O)Nc2ccc3c(c2)CCN3C2CCN(Cc3cc(F)cc(F)c3F)C2)no1 (stereo not given) | 96% (active) | -5% | 0 | 95% (active) | inactive | inactive | inactive | inactive
O=C(C=Cc1ccc(F)cc1)NC1CCC(CCN2CCc3ccc(-c4cnccn4)cc3CC2)CC1 (stereo not given) | 65% (active) | 32% | 1 | 99% (active) | inactive | inactive | inactive | inactive

Compound | growth inhibition [1] | inhibition [2] | inhibition [3] [%] | growth inhibition [4] | outcome [5] | outcome [6] | outcome [7] | outcome [8]
CC(C)(C)c1ccccc1SC1=C(O)CC2(CCNCC2)OC1=O | -4% | 0% | 2 | 99% (active) | inactive | inactive | inactive | inactive
CN(CCCN)CCCNc1ccnc2cc(Cl)ccc12 | -2% | 1% | -10 | 101% (active) | inactive | inactive | inactive | inactive
Cc1noc(-c2ccc(NC[C@@H](C)NC[C@H](O)c3cccc(Cl)c3)cc2)n1 | 84% (active) | 11% | -1 | 97% (active) | inactive | inactive | inactive | inactive
CC1CCCCN1CCCNc1nc(NCc2ccccc2)c2ccccc2n1 (stereo not given) | 14% | 24% | 0 | 95% (active) | inactive | inactive | inactive | inactive
Fc1ccc2nc(-c3ccc(-c4ccc(CNCCc5ccncc5)cc4)s3)[nH]c2c1 | 100% (active) | 34% | -3 | 99% (active) | inactive | inactive | inactive | inactive
Cc1cccc(N2CCN(C3CCC(NC(=O)c4cc5ccccc5[nH]4)CC3)CC2)c1C (stereo not given) | 21% | 49% | -4 | 101% (active) | inactive | inactive | inactive | inactive
O=C(/C=C/c1ccc(Cl)c(Cl)c1)NCCCCCN1CCCC(C(=O)Nc2cccc(Cl)c2)C1 (stereo not given) | 2% | 41% | -2 | 99% (active) | inactive | inactive | inactive | inactive
Cc1cc(Nc2ccc(O)cc2)nc2cccc(O)c12 | 28% | 22% | -6 | 99% (active) | inactive | inactive | inactive | inactive
Cc1ccc(CN(Cc2ccc(C(=O)N(C)C)cc2)Cc2ccc3c(c2)OCCO3)cc1C | 87% (active) | 10% | 0 | 91% (active) | inactive | inactive | inactive | inactive
COc1ccc(-c2ccc(NC(=O)c3cccc(C#N)c3)cc2)cc1CN(C)C | 10% | 11% | 0 | 103% (active) | inactive | inactive | inactive | inactive
Cn1c(Nc2cc(C(C)(C)C)on2)nc2cc(Nc3ccnc(Nc4cccc(S(=O)(=O)N5CCOCC5)c4)n3)ccc21 | 96% (active) | 32% | 5 | 101% (active) | inactive | inactive | inactive | inactive
Cc1[nH]c(C)c(-c2cc3ccccc3o2)c(=O)c1Cl | 13% | 1% | -2 | 92% (active) | inactive | inactive | inactive | inactive
Cc1c(CNCCN2CCCCC2)c(C(=O)O)c(C)n1Cc1ccc(Cl)cc1 | 93% (active) | 4% | -6 | 97% (active) | inactive | inactive | inactive | inactive
O=C(Nc1ccc(-c2nc3ccccc3[nH]2)cc1)c1ccc(S(=O)(=O)N2CCc3ccccc32)cc1 | 34% | 32% | 3 | 102% (active) | inactive | inactive | inactive | inactive
Cc1[nH]c(C)c(-c2ccc(-c3ccc(OC(F)(F)F)cc3)nc2)c(=O)c1Cl | 95% (active) | 11% | -6 | 95% (active) | inactive | inactive | inactive | inactive
CCN1CCN(Cc2c(O)ccc3c(=O)c(Oc4cc(C)cc(C)c4)c(C(F)(F)F)oc23)CC1 | 90% (active) | 6% | 3 | 96% (active) | inactive | inactive | inactive | inactive
COc1ccc(-c2ccc(CNCc3ccccc3)cc2)cc1S(=O)(=O)NCCN1CCCC1 | 76% (active) | 36% | -3 | 102% (active) | inactive | inactive | inactive | inactive
COc1cc(Cc2cnc(N)nc2N)cc(OC)c1OCCNC(=O)[C@@H](N)CCC(=O)O | -4% | -1% | -6 | 96% (active) | inactive | inactive | inactive | inactive
COc1ccc(Cl)cc1N1CCN(CCCNC(=O)c2ccc(-c3nc4cc(Cl)c(F)cc4[nH]3)s2)CC1 | 98% (active) | 12% | 4 | 101% (active) | inactive | inactive | inactive | inactive
CC(=O)c1ccc(NC(=O)NNC(=O)c2ccc(CCN3CCC(c4nc(COCC(F)(F)F)c(-c5ccc(F)cc5)o4)CC3)cc2)cc1 | 27% | 17% | -10 | 96% (active) | inactive | inactive | inactive | inactive

— PubChem BioAssay
